Screens as filed in PubChem.
The list is not random: actives were taken first. Their share in the collection is about 2.7%.
rCAG binder-1: r(CAG) repeat RNA binding; TO-PRO-1 dye displacement fluorescence; inhibition, % at 3 µM; 370,000 compounds, 1.3% hits; AID 651821;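 active means inhibition above the plate cutoff, the mean of all test compounds on that plate plus 3 SD, cut at about 35% in these data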;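 further: 0% = DMSO alone and 100% = 100 µM mitoxantrone as full dye displacement; higher means more dye released from RNA so lower well fluorescence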
bovine MsrA act: bovine methionine sulfoxide reductase A activation. 360,000 compounds, 0.3% hits. activation, % at 10.6 µM. purified bovine MsrA, absorbance read-out; in the data active means activation above about 7.5%;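 further: 0% = vehicle and 100% = reference activator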
MsrA inh: inhibitors of bovine MsrA; 360,000 compounds, 0.75% hits; inhibition, % at 15.5 µM; purified bovine MsrA, absorbance read-out; in the data active means inhibition above about 4.5%;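 further: 0% = vehicle wells with enzyme and 100% = reference inhibitor wells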
NadD inh: blocks S. aureus nicotinate mononucleotide adenylyltransferase; purified NadD enzyme, colorimetric absorbance read-out; inhibition, % at 20 µM; 360,000 compounds, 0.78% hits; AID 602399; in the data active means inhibition above about 26%
rCAG bind conf: r(CAG) RNA repeat binding, confirmation | 4,300 compounds, 70% hits | inhibition, % at 3 µM | shares compounds with rCAG binder-1 | TO-PRO-1 dye displacement fluorescence;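 active means inhibition above a per-plate cutoff, the mean inhibition of sample wells plus 3 SD, cut at about 35% in these data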;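 further: loss of TO-PRO-1 fluorescence as compound displaces dye from 1x1 AA loop RNA; 0% = DMSO only wells and 100% = 100 µM mitoxantrone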
dCAG dye counter: counter-screen for rCAG RNA binders: DNA CAG dye complex inhibitors | d(CAG) DNA oligo TO-PRO-1 dye displacement, fluorescence | 4,300 compounds, 94% hits | inhibition, % at 3 µM | shares compounds with rCAG binder-1 | AID 652068;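 active means inhibition above its plate's cutoff, the mean test-well inhibition plus 3 SD, cut at about 4.8% in these data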;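 further: 0% = DNA dye mix with DMSO and 100% = 100 µM mitoxantrone; hits displace the dye from DNA and so lower well fluorescence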
dCAG dye DR: counter-screen for rCAG binders: inhibitors of DNA CAG TO-PRO-1 complex. shares compounds with rCAG binder-1. DNA CAG/GTC duplex TO-PRO-1 dye displacement fluorescence. IC50, µM. 250 compounds, 20% hits; in the data active means IC50 below about 10 µM
dCAG DNA bind: counter-screen for rCAG binders: DNA CAG TO-PRO-1 complex inhibitors, late stage | IC50, µM | shares compounds with rCAG binder-1 | d(CAG) DNA duplex TO-PRO-1 dye displacement, fluorescence | 30 compounds, 80% hits
rCAG binder-2: binds r(CAG) RNA repeats in late stage dose response | IC50, µM | 30 compounds, 100% hits | shares compounds with rCAG binder-1 | r(CAG) RNA TO-PRO-1 dye displacement, fluorescence
Starred values were filed as active, the others as inactive; i = inactive; / = no result given. Unless noted, how the calls were made is not given here.

SMILES | rCAG binder-1 | bovine MsrA act | MsrA inh | NadD inh | rCAG bind conf | dCAG dye counter | others
O=C(O)c1ccccc1-c1ccccc1C(=O)Nc1ccc2c(c1)C(=O)c1ccccc1-2 | 60* | 5 | -1 | 4 | 68* | 26*
Cc1ccc(C(=O)N(NC2=NS(=O)(=O)c3ccccc32)S(=O)(=O)c2ccc(C)cc2)cc1 | 64* | -3 | 1 | -5 | 44* | 13*
COc1ccc(-c2cc3ccccc3oc2=O)cc1 | 0 | -3 | 1 | -12 | / | /
C[C@@H]1[C@H](O)[C@@H](C)/C=C/C=C/C=C/C=C/C=C/C=C/C=C/[C@H](OC2O[C@H](C)[C@@H](O)[C@H](N)[C@@H]2O)C[C@@H]2O[C@](O)(C[C@@H](O)C[C@@H](O)[C@H](O)CC[C@@H](O)C[C@@H](O)CC(=O)O[C@H]1C)C[C@H](O)[C@H]2C(=O)O (stereo partly specified) | 41* | / | / | / | 44* | 14* | dCAG dye DR=>30
Cc1noc(NS(=O)(=O)c2ccc(NC(=O)Nc3ccc(Cl)c(Cl)c3)cc2)c1C | 91* | -1 | -1 | 2 | 83* | 53*
C[C@@H]1CN([C@@H](C)CO)C(=O)c2c(c3ccccc3n2C)-c2ccccc2CO[C@H]1CN(C)C(=O)[C@H](Cc1ccccc1)N(C)C | 6 | -1 | 1 | -10 | / | /
Cc1ccc(NC(=O)Cn2c(=O)oc3cc(S(=O)(=O)N4CCC(C)CC4)ccc32)cc1C | 46* | -3 | 0 | 12 | 36* | 15*
CCOc1cccc(/C=N/NC(=S)Nc2ccccc2[N+](=O)[O-])c1O | 35* | -2 | 1 | 18 | 35* | 15*
CN(c1ccc(OCC(=O)Nc2cc(Cl)ccc2C(=O)O)cc1)S(=O)(=O)c1ccc(F)cc1 | 77* | -4 | 1 | 2 | 74* | 34* | dCAG dye DR=6.2*;dCAG DNA bind=2.5*;rCAG binder-2=1.2*
COc1ccc(/C=C2\C(=O)NC(=S)N2C(=O)c2ccc(C)cc2)cc1 | 58* | -11 | 3 | 22 | 76* | 35*
CCOC(=O)N1CCN(C(=O)c2cccn3c(=O)c4cc(Br)ccc4nc23)CC1 | -2 | -5 | -1 | -3 | / | /
CCOc1ccc(-c2csc(NC(=O)CSCC(=O)O)n2)c2ccccc12 | 63* | -6 | 0 | 3 | 70* | 25* | dCAG dye DR=i;dCAG DNA bind=5.5*;rCAG binder-2=1.7*
COc1ccccc1-n1c(SCC(=O)O)nc2c(sc(=S)n2-c2ccc(Cl)c(C)c2)c1=O | 66* | -4 | 3 | 4 | 60* | 24*
CCOC(=O)C1Oc2ccccc2C(c2ccoc2)=C1C(=O)OC (stereo unspecified) | / | -1 | / | 0 | / | /
Cc1ccc(-n2c(C)cc(C(=O)NS(=O)(=O)c3ccc(C)cc3)c2C)cc1 | 40* | -3 | 1 | 9 | 27 | 9.7*
CC1CCCN(S(=O)(=O)c2ccc(C(=O)Nc3ccccc3-c3nc4ccccc4[nH]3)cc2)C1 (stereo unspecified) | 5 | 0 | 0 | 5 | / | /
CCOC(=O)/C(=N\Nc1ccc(Br)cc1)N1CCN(c2ccccc2OC)CC1 | -2 | 2 | 1 | -4 | / | /
CC1(C(=O)NS(=O)(=O)c2ccc(Cl)s2)CCN1C(=O)c1ccccc1CCc1ccccc1 (stereo unspecified) | 71* | -4 | 0 | 0 | 72* | 31* | dCAG dye DR=3*
O=C(NCCN1C(=O)C2C3C=CC(C3)C2C1=O)c1cc(F)cc(F)c1 (stereo unspecified) | 4 | / | / | / | / | /
O=C(O)COc1ccccc1/C=N/NC(=O)Cc1ccccc1 | -3 | -3 | 1 | 1 | / | /
CC(=O)OCC(=O)C1(O)CCC2C3CCC4CC(O)CCC4(C)C3C(=O)CC21C (stereo unspecified) | -9 | -2 | 0 | -2 | / | /
C/C(=N\Nc1ccc(Cl)c(C(=O)O)c1)c1cccc2ccccc12 | 20 | -3 | 2 | -5 | / | /
Cc1cc(Cl)ccc1C(O)c1ncc(-c2ccc(Cl)cc2)[nH]1 (stereo unspecified) | 1 | -4 | 3 | -9 | / | /
CCOC(=O)/C=C/C(=O)Nc1ccc(S(=O)(=O)Nc2cc(OC)nc(OC)n2)cc1 | 9 | -3 | 0 | -1 | / | /
COc1ccc(Cc2nnc(NS(=O)(=O)c3ccc([N+](=O)[O-])cc3)s2)cc1 | 44* | -4 | 1 | 5 | 49* | 17*
SMILES | rCAG binder-1 | bovine MsrA act | MsrA inh | NadD inh | rCAG bind conf | dCAG dye counter | others
CC1(OC(=O)CCc2ccccc2)C(=O)C=C2C=C(c3ccc(C#N)cc3)N(Cc3ccco3)C=C2C1=O (stereo unspecified) | 37* | -4 | 1 | 28 | 24 | 16*
O=[N+]([O-])c1cc2no[n+]([O-])c2cc1N1CCCCC1 | 44* | -2 | 0 | 18 | 7 | 3
Cc1cc(OCC(=O)NC(Cc2c[nH]c3ccc(O)cc23)C(=O)O)c2c(C)c(C)c(=O)oc2c1 (stereo unspecified) | 11 | -1 | 3 | 8 | / | /
COc1cccc(/C=N/NC(=O)c2oc3nc(-c4ccccc4)cc(-c4ccco4)c3c2N)c1 | 10 | -5 | 1 | 9 | / | /
Cc1cccc(OCC(=O)Nc2ccc(S(=O)(=O)Nc3onc(C)c3C)cc2)c1C | 41* | -4 | -1 | -3 | 26 | 6.5*
CCOc1ccc(-n2c(SCC(=O)Nc3ccc(S(=O)(=O)Nc4cc(C)nc(C)n4)cc3)nnc2-c2ccc(C)cc2)cc1 | 52* | / | / | / | 58* | 18*
CC1CCCN(S(=O)(=O)c2ccc(C(=O)Nc3nnc(-c4ccco4)o3)cc2)C1 (stereo unspecified) | 41* | -4 | 2 | 22 | 38* | 13*
CC(=O)c1cc(-c2cccc(CO)c2)c(=O)n2c1CCC2 | 3 | / | / | / | / | /
CCCC(NC(=O)C(C)N1CCN(S(=O)(=O)c2ccccc2)CC1)c1ccccc1 (stereo unspecified) | -9 | -4 | 1 | -7 | / | /
Cc1cccc(OCCCC(=O)Nc2nccs2)c1C | 5 | -5 | 1 | -4 | / | /
Cc1nn(-c2ccc(F)cc2)c(Cl)c1/C=C(\CC(=O)O)c1nc2ccccc2s1 | 38* | -12 | 3 | 9 | 45* | 11*
O=C1CC(=O)NC(SCC(=O)Nc2ccccc2[N+](=O)[O-])=N1 | 41* | 0 | 0 | 10 | 52* | 24*
CCOC(=O)c1[nH]c(C)c(C(=O)OCC)c1C | 0 | -3 | -1 | -3 | / | /
Cc1ccc(NC(=O)C2CCCN2S(=O)(=O)c2cccnc2)cc1C (stereo unspecified) | 4 | / | / | / | / | /
Cn1cc(C(=O)Nc2ccc(F)c(Cl)c2)cn1 | 1 | 0 | 0 | 1 | / | /
